“And” between values parts separate entries of the source, which are not always exact repeats. Equal values may be shown once. The source made the active and inactive calls.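 Rule for the calls, unless noted: active = inhibition at or above 50% relative to wild type and mutant plate controls; inactive = inhibition below 50%.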

A short description of experiment [1]: inhibitors of TNFa-induced NFkB p65 translocation, primary screen, imaging, HUVEC, MLSMR starter and 10KST1 sets (AID 438;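 active = inhibition above 20% together with a positive visual image hit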;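 note: compound added about 3h40 before a 20 min TNFalpha stimulation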;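 for inhibition: signal is the nuclear over cytoplasmic p65 intensity ratio per well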). The settings on record: HUVEC TNFa-induced p65 nuclear translocation; cell count: measured here: nuclei count (cytotoxicity indicator), at 2.08 µM unless noted; inhibition: at 2 µM, stronger effect = higher value unless noted.
A short description of experiment [2]: inhibitors of mutant huntingtin aggregation, primary screen, imaging, exon1htt(103Q)mCFP cells, high-content imaging (AID 483;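 active = visual image review flags a hit and inhibition of aggregation exceeds 20%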;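 note: compound exposure lasted 3 days before fixation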;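 for nuclei count: percent of the per-plate median nuclei count of sample wells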). The settings on record: exon1htt(103Q)mCFP cell line, aggregate imaging, at 2 µM; inhibition of aggregation: stronger effect = higher value; nuclei count: measured here: cell count, toxicity.
Experiment [3] in a line: inhibitors of E-selectin induction by TNFa, primary screen, imaging, HUVEC, immunofluorescence, MLSMR starter and 10KST1 sets (AID 487;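 active = visually confirmed hit in the image check and inhibition above 20%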;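 for inhibition: signal is fraction of cell area covered by stained E-selectin grains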;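 for nuclei count: 100% = median nuclei count of all wells on the same plate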). The settings on record: HUVEC TNFalpha-induced E-selectin immunofluorescence imaging, at 2 µM; inhibition: stronger effect = higher value; nuclei count: measured here: cell number, toxicity.
Experiment [4] in a line: DUSP6 inhibitors restoring Erk phosphorylation by chemical complementation, primary imaging in DUSP6-transfected HeLa (AID 609;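 active = compounds giving at least 50% inhibition in the cell-based MKP-3 phosphatase rescue imaging test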;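 for inhibition: phospho-Erk level distribution per well compared with pooled transfected vehicle control wells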). The settings on record: HeLa MKP-3 transfected, phospho-Erk imaging KS statistic, at 10 µM.
The target in experiment [5] is Dual specificity protein phosphatase 6 (Homo sapiens) (UniProt Q16828). The experiment is described as above. The settings on record: HeLa MKP-3 transfected, phospho-Erk imaging KS statistic, at 10 µM, stronger effect = higher value.
Dual specificity protein phosphatase 6 (Homo sapiens), sequence (Q16828 whole entry, looked up): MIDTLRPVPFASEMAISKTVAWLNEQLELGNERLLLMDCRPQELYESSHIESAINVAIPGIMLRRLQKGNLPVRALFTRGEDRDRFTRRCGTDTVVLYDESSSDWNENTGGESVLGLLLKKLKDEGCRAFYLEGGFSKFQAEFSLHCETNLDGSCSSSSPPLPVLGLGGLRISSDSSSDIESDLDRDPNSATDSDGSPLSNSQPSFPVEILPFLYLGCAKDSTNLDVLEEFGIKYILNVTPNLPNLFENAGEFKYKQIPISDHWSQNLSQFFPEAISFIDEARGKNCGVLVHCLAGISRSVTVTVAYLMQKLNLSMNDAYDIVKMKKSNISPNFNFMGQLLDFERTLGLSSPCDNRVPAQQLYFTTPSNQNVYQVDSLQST
The target in experiment [6] is Voltage-gated potassium channel subunit beta-2 (Rattus norvegicus) (UniProt P62483). The experiment in a line: KvBeta enzyme negative modulators, primary screen, biochemical, NADPH fluorescence (AID 622;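 active = fluorescence slope higher than the sample average by over 3 SD, cut at about -0.22 in these data, passing the limit was not always enough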;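 note: slope of raw intensity against log time taken from 70 to 1610 s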). The settings on record: recombinant KvBeta, 4-cyanobenzaldehyde reduction, at 10 µM, stronger effect = higher value.
Voltage-gated potassium channel subunit beta-2 (Rattus norvegicus), sequence (P62483 whole entry, looked up): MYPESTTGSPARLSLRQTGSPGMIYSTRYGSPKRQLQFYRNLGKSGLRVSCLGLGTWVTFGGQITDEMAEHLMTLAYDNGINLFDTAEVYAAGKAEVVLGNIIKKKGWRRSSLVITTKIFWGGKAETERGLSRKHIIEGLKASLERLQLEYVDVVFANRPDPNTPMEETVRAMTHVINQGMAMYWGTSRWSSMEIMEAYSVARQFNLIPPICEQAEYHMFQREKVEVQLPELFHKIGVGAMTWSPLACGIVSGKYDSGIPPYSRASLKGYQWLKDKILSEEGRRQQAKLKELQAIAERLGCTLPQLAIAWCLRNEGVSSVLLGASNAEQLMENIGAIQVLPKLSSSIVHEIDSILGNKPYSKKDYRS
The target is the same in experiment [7]. The experiment in a line: KvBeta positive modulators, primary screen, biochemical, NADPH fluorescence (AID 623;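 active = NADPH fluorescence slope more negative than the mean of all samples by about 3 SD, 99.7% confidence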;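 note: fluorescence intensity change per second fitted from 20 to 320 s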). The settings on record: Recombinant KvBeta, NADPH fluorescence decrease slope, 10 min; at 10 µM; stronger effect = lower value.
Experiment [8] deals with Alpha-2C adrenergic receptor (Homo sapiens) (UniProt P18825). The experiment can be described thus: modulators of alpha2C/GIRK thallium flux, primary screen, cell-based, HEK293 alpha2C/GIRK1/2 (AID 624;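 active = fluorescence slope after compound addition differing from the mean of all screened samples at 99.7% confidence, in either direction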;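 note: slope of fluorescence ratio to pre-addition baseline per second over 15 to 24 s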). The settings on record: thallium flux BTC fluorescence, at 10 µM, actives lie on both sides.
Alpha-2C adrenergic receptor (Homo sapiens), sequence (P18825 whole entry, looked up): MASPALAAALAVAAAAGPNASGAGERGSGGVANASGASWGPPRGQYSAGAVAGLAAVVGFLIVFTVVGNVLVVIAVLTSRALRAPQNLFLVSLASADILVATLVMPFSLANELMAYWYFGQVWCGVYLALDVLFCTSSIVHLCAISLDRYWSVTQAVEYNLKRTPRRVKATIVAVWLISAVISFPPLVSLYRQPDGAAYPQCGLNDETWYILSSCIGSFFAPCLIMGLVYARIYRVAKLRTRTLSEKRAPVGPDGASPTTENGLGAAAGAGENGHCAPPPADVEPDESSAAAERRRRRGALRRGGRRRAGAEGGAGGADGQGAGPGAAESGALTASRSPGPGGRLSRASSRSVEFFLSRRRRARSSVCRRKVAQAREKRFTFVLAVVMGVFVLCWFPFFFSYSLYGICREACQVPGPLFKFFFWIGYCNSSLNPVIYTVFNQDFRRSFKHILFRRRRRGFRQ
A short description of experiment [9]: inhibitors of larval lipid processing in zebrafish, primary screen, whole organism, PED6 fluorescence, gall bladder and intestine (AID 686;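 active = a full or partial loss of lipid-probe fluorescence in the fish gall bladder, intestine or both, judged by eye; inactive = no fluorescence loss, or compound toxic to the fish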;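 note: larvae 5 to 7 days old with five fish per well; signal comes from phospholipase A2 cleavage of quenched PED6 carried via bile; overnight exposure to compound and PED6 before scoring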). The settings on record: Zebrafish larvae PED6 lipid processing, fluorescence scoring.
A short description of experiment [10]: inhibitors of Chlamydomonas gravitaxis, primary screen, whole organism, Chlamydomonas reinhardtii, WT vs cilia-less mutant, absorbance, 96-well (AID 463189).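 Note: 0% = wild type cc124 cells in DMSO and 100% = ciliumless bld1 mutant cells.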 The settings on record: OD600 absorbance, 2 days, at 10 µM, stronger effect = higher value.
A short description of experiment [11]: inhibitors of Sendai virus-induced IRF3 signaling, primary screen, TLR/RLR signaling modifier project, cell-based, Sendai virus stimulus, luciferase, 10K MLSCN set (AID 602276;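 active = inhibition at or above 50% at 10 µM; inactive = inhibition below 50%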;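 note: firefly luciferase from ISG56 promoter only with Renilla not read in this screen; 0% = Sendai virus plus DMSO and 100% = medium plus DMSO without virus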). The settings on record: HEK293 RL24 IRF3 luciferase reporter, at 10 µM, stronger effect = higher value. (Reporter assays use an easily measured gene product as a stand-in for the process of interest.)

A short description of experiment [12]: inhibitors of poly I:C-induced TLR3 signaling, primary screen, cell-based, poly I:C stimulus, luciferase, 10K MLSCN set (AID 602277;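 active = inhibition of the reporter signal at or above 50%; inactive = inhibition below 50%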). The settings on record: HEK293-TLR3 RL24 IRF3 luciferase reporter, at 10 µM, stronger effect = higher value.
The mark [13] stands for this setting: measured here: cell density z-score.
[14] abbreviates: measured here: nuclear c-Myc green intensity z-score.
[15] abbreviates: measured here: nuclear pErk red intensity z-score, stronger effect = higher value.

By inhibition is commonly meant the change of the read-out against control, counted positive when it falls. `O=c1c2ccccc2[se]n1-c1ccccc1` came in with a cell count in experiment [1] of 504. For the same compound, the inhibition in experiment [1] is -10.8% (inactive); in [3], -42.3% (inactive); in experiment [5] it was 7.39% (inactive); in [10], 6.32% (inactive) and 27.8% (inactive); in experiment [11], 0.283% (inactive); in [12], 12.7% (inactive). The inhibition of aggregation in experiment [2] is 7.2% (inactive). Besides, the nuclei count was 84.9% in [2] and 117% in experiment [3]. The z-score was 1 in [4] (setting [13]), 0.0235 in experiment [4] (setting [14]) and -0.954 in experiment [4] (setting [15]). Besides, the fluorescence slope in [6] was -0.437 (inactive). Further, the NADPH fluorescence slope in experiment [7] is -0.000217 (active). For the same compound, the slope in [8] was 0.00458 (inactive). The call in [9] was inactive.
In turn, `COc1ccc2[nH]cc(CCN(C)C)c2c1` yielded a cell count in experiment [1] of 560. Also, the inhibition is -3.3% (inactive) in [1]; -34% (inactive) in experiment [3]; 3.59% (inactive) in experiment [5]; 12.8% (inactive) and -9.88% (inactive) in [10]; 7.44% (inactive) in experiment [11]; 13.2% (inactive) in experiment [12]. The inhibition of aggregation in experiment [2] was -16.8% (inactive). Moreover, the values for the nuclei count in experiment [2] and in [3] were 95.6% and 102%, respectively. Also, the z-score in experiment [4] (setting [13]) is -0.633; in [4] (setting [14]), 0.535; in experiment [4] (setting [15]), 0.345. For the same compound, in experiment [6], the fluorescence slope was -0.516 (inactive). Further, the NADPH fluorescence slope in [7] is 1.6e-07 (inactive). Moreover, the slope in experiment [8] was 0.00666 (inactive). Also, the compound was called inactive in experiment [9].
In turn, `CC(CCc1ccccc1)NC(C)C(O)c1ccc(O)cc1` (stereo unspecified) had a cell count in experiment [1] of 697. The inhibition was 2% (inactive) in experiment [1]; -54.5% (inactive) in experiment [3]; 10.2% (inactive) in experiment [5]; 8.38% (inactive) and -4.76% (inactive) in [10]; -11.1% (inactive) in [11]; 12% (inactive) in experiment [12]. Moreover, in experiment [2], the inhibition of aggregation is 19.5% (inactive). Further, the figures for the nuclei count in experiment [2] and in experiment [3] were 96.6% and 119%, respectively. Also, the z-score in [4] (setting [13]) was -0.115; in experiment [4] (setting [14]), -1.79; in experiment [4] (setting [15]) it was -1.46. The fluorescence slope in experiment [6] was -0.468 (inactive). Also, the NADPH fluorescence slope in [7] was 4.8e-05 (inactive). Also, the slope in [8] was 0.00919 (inactive). Moreover, the call in experiment [9] was inactive.
In the case of `C#C[C@]1(O)CC[C@H]2[C@@H]3CCC4=CC(=O)CC[C@]4(C)[C@H]3CC[C@@]21C`, in experiment [1], the cell count was 605. In addition, the inhibition in experiment [1] was 4.5% (inactive); in [3] it was -96.4% (inactive); in experiment [5], 19% (inactive); in [10], -7.99% (inactive); in experiment [11], 9.99% (inactive); in experiment [12], 37.9% (inactive). The inhibition of aggregation in experiment [2] is -1.7% (inactive). In addition, the figures for the nuclei count in experiment [2] and in [3] were 104% and 120%, respectively. In addition, the z-score was 0.928 in experiment [4] (setting [13]), -0.272 in experiment [4] (setting [14]) and -0.147 in [4] (setting [15]). Moreover, the fluorescence slope in experiment [6] was -0.469 (inactive). Further, the NADPH fluorescence slope in experiment [7] was -5.4e-05 (inactive). Moreover, in experiment [8], the slope is 0.00473 (inactive). For the same compound, the result in [9] was inactive.
In [1], `COc1ccc(C(=O)N2CCCC2=O)cc1` registered a cell count of 667. Also, the inhibition in experiment [1] is 2.2% (inactive); in experiment [3], -40.5% (inactive); in experiment [5], 19% (inactive); in experiment [10], 6.16% (inactive) and 14.6% (inactive); in experiment [11], 13.2% (inactive); in experiment [12] it was 20.9% (inactive). Further, the inhibition of aggregation in experiment [2] was 11.2% (inactive). The nuclei count in experiment [2] turned out to be 104%; in experiment [3] it was 108%. The values for the z-score in experiment [4] (setting [13]), in experiment [4] (setting [14]) and in experiment [4] (setting [15]) were 0.0379, -0.632 and 1.58, respectively. The fluorescence slope in experiment [6] is -0.52 (inactive). Further, in experiment [7], the NADPH fluorescence slope is -4.5e-05 (inactive). Further, the slope in experiment [8] is 0.00436 (inactive). Also, the result in [9] was inactive.
In experiment [1], `C[N+]1(C)[C@@H]2CC(OC(=O)[C@H](CO)c3ccccc3)C[C@H]1[C@@H]1O[C@@H]12` (stereo partly specified) displayed a cell count of 542. The inhibition in [1] is -16.3% (inactive); in experiment [3] it was -56.7% (inactive); in experiment [5], -0.493% (inactive); in [10], 9.4% (inactive); in [11] it was -2.08% (inactive); in experiment [12], 22.3% (inactive). In experiment [2], the inhibition of aggregation is 19% (inactive). In addition, the nuclei count in [2] is 107%; in experiment [3], 129%. Besides, the values for the z-score in [4] (setting [13]), in experiment [4] (setting [14]) and in [4] (setting [15]) were -0.698, -0.0087 and -0.0821, respectively. Besides, the fluorescence slope in experiment [6] was -0.433 (inactive). In addition, the NADPH fluorescence slope in [7] is 2.1e-05 (inactive). In experiment [8], the slope was 0.0054 (inactive). In addition, the call in experiment [9] was inactive.
Take `COc1ccc(OC)c(C(O)C(C)N)c1` (stereo unspecified): in experiment [1], the cell count was 507. For the same compound, the inhibition in [1] was -7.1% (inactive); in experiment [3], -75.2% (inactive); in experiment [5] it was 11.3% (inactive); in experiment [10] it was 8.38% (inactive) and -0.435% (inactive); in experiment [11] it was 4.62% (inactive); in experiment [12], 34.8% (inactive). Moreover, the inhibition of aggregation in experiment [2] was 7% (inactive). Also, the values for the nuclei count in experiment [2] and in [3] were 57.3% and 108%, respectively. For the same compound, the z-score is -0.1 in experiment [4] (setting [13]), 0.202 in [4] (setting [14]) and 1.18 in [4] (setting [15]). Besides, the fluorescence slope in [6] was -0.51 (inactive). The NADPH fluorescence slope in experiment [7] was -2.7e-05 (inactive). For the same compound, the slope in [8] is 0.0053 (inactive). Further, the outcome in experiment [9] was inactive.
`CNCCc1c[nH]c2ccccc12` showed a cell count in experiment [1] of 615. Further, the inhibition in experiment [1] is -10.3% (inactive); in experiment [3], -70.6% (inactive); in experiment [5], -6.41% (inactive); in experiment [10], 1.04% (inactive); in [11] it was 25.5% (inactive); in experiment [12] it was 49.1% (inactive). For the same compound, the inhibition of aggregation in experiment [2] was 3.8% (inactive). The nuclei count in [2] was 103%; in experiment [3], 127%. Moreover, the z-score was -0.539 in experiment [4] (setting [13]), -0.571 in experiment [4] (setting [14]) and -0.457 in experiment [4] (setting [15]). In experiment [6], the fluorescence slope is -0.506 (inactive). Besides, the NADPH fluorescence slope in [7] is 2.2e-05 (inactive). The slope in experiment [8] is 0.00539 (inactive). In experiment [9], the call was inactive.
In turn, `O=c1[nH]c2ccccc2n1C1CCN(CCCC(c2ccc(F)cc2)c2ccc(F)cc2)CC1` had a cell count in experiment [1] of 544. For the same compound, the inhibition was -2.2% (inactive) in experiment [1]; -26.6% (inactive) in experiment [3]; 5.42% (inactive) in experiment [5]; -5.72% (inactive) and -16.1% (inactive) in experiment [10]; 18.5% (inactive) in experiment [11]; 10.5% (inactive) in experiment [12]. The nuclei count in [3] was 108%. Moreover, the z-score in experiment [4] (setting [13]) is -0.698; in experiment [4] (setting [14]) it was 0.151; in [4] (setting [15]), -0.248. Further, the fluorescence slope in experiment [6] was -0.556 (inactive). Besides, the NADPH fluorescence slope in [7] is -6.4e-05 (inactive). In addition, in experiment [8], the slope was 0.00493 (inactive). In addition, in experiment [9], the outcome was inactive.

Values taken from PubChem BioAssay.
